# In the supplement of paper PMC4466140:
# Target: CaNbp2
# Assay: SPOT peptide array binding signal intensity (averaged, normalized) (arbitrary units (background-subtracted, floor 0; scale differs between SH3 domains)); higher = stronger binding of the SH3 domain to the peptide
# Outline: (§1)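 Four yeast species supplied the SH3 domains, which were expressed as GST fusions in E. coli BL21(DE3) and purified on glutathione Sepharose. Incubation with cellulose membranes carrying synthetic 15-mer peptides, cysteines exchanged for serines, ran overnight at 4°C at 10 μg/ml in TBS-based blocking buffer. Binding signal is reported as normalized, background-subtracted spot intensity averaged over replicates, in arbitrary units not shared between domains.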
row,Binder,SPOT peptide array binding signal intensity
1,VGFRLALKFPSRITG,2320
2,QHQQRQPKRPKRYSL,492

# Target: CaRvs167
# Assay: as above
# Outline: as §1
row,Binder,SPOT peptide array binding signal intensity
1,VGFRLALKFPSRITG,703
2,QHQQRQPKRPKRYSL,18.5

# Target: CaRvs167-3
# Assay: as above
# Outline: as §1
row,Binder,SPOT peptide array binding signal intensity
1,VGFRLALKFPSRITG,2360
2,QHQQRQPKRPKRYSL,38.2

# Target: CaSho1
# Assay: as above
# Outline: as §1
row,Binder,SPOT peptide array binding signal intensity
1,VGFRLALKFPSRITG,3450
2,QHQQRQPKRPKRYSL,56.5

# Target: CaSla1-D1-D2
# Assay: as above
# Outline: as §1
row,Binder,SPOT peptide array binding signal intensity
1,VGFRLALKFPSRITG,108
2,QHQQRQPKRPKRYSL,558

# Target: CaSla1-D3
# Assay: as above
# Outline: as §1
row,Binder,SPOT peptide array binding signal intensity
1,VGFRLALKFPSRITG,782
2,QHQQRQPKRPKRYSL,26.2

# Target: ScAbp1
# Assay: as above
# Outline: as §1
row,Binder,SPOT peptide array binding signal intensity
1,VGFRLALKFPSRITG,137
2,QHQQRQPKRPKRYSL,43

# Target: ScBbc1
# Assay: as above
# Outline: as §1
row,Binder,SPOT peptide array binding signal intensity
1,VGFRLALKFPSRITG,11.5
2,QHQQRQPKRPKRYSL,251

# Target: ScBem1-D1
# Assay: as above
# Outline: as §1
row,Binder,SPOT peptide array binding signal intensity
1,VGFRLALKFPSRITG,60
2,QHQQRQPKRPKRYSL,14

# Target: ScBzz1-D1
# Assay: as above
# Outline: as §1
row,Binder,SPOT peptide array binding signal intensity
1,VGFRLALKFPSRITG,188
2,QHQQRQPKRPKRYSL,9

# Target: ScBzz1-D2
# Assay: as above
# Outline: as §1
row,Binder,SPOT peptide array binding signal intensity
1,VGFRLALKFPSRITG,649
2,QHQQRQPKRPKRYSL,12

# Target: ScCyk3
# Assay: as above
# Outline: as §1
row,Binder,SPOT peptide array binding signal intensity
1,VGFRLALKFPSRITG,137
2,QHQQRQPKRPKRYSL,216

# Target: ScFus1
# Assay: as above
# Outline: as §1
row,Binder,SPOT peptide array binding signal intensity
1,VGFRLALKFPSRITG,3260
2,QHQQRQPKRPKRYSL,54.5

# Target: ScHof1
# Assay: as above
# Outline: as §1
row,Binder,SPOT peptide array binding signal intensity
1,VGFRLALKFPSRITG,7.5
2,QHQQRQPKRPKRYSL,≤ 0

# Target: ScHse1
# Assay: as above
# Outline: as §1
row,Binder,SPOT peptide array binding signal intensity
1,VGFRLALKFPSRITG,3980
2,QHQQRQPKRPKRYSL,409

# Target: ScLsb1
# Assay: as above
# Outline: as §1
row,Binder,SPOT peptide array binding signal intensity
1,VGFRLALKFPSRITG,12
2,QHQQRQPKRPKRYSL,25.8

# Target: ScLsb2
# Assay: as above
# Outline: as §1
row,Binder,SPOT peptide array binding signal intensity
1,VGFRLALKFPSRITG,38
2,QHQQRQPKRPKRYSL,45

# Target: ScLsb3
# Assay: as above
# Outline: as §1
row,Binder,SPOT peptide array binding signal intensity
1,VGFRLALKFPSRITG,1230
2,QHQQRQPKRPKRYSL,1410

# Target: ScLsb4
# Assay: as above
# Outline: as §1
row,Binder,SPOT peptide array binding signal intensity
1,VGFRLALKFPSRITG,152
2,QHQQRQPKRPKRYSL,140

# Target: ScMyo3
# Assay: as above
# Outline: as §1
row,Binder,SPOT peptide array binding signal intensity
1,VGFRLALKFPSRITG,8.5
2,QHQQRQPKRPKRYSL,4.25

# Target: ScMyo5
# Assay: as above
# Outline: as §1
row,Binder,SPOT peptide array binding signal intensity
1,VGFRLALKFPSRITG,26.5
2,QHQQRQPKRPKRYSL,7.75

# Target: ScNbp2
# Assay: as above
# Outline: as §1
row,Binder,SPOT peptide array binding signal intensity
1,VGFRLALKFPSRITG,1400
2,QHQQRQPKRPKRYSL,620

# Target: ScPex13
# Assay: as above
# Outline: as §1
row,Binder,SPOT peptide array binding signal intensity
1,VGFRLALKFPSRITG,67.8
2,QHQQRQPKRPKRYSL,88.8

# Target: ScRvs167
# Assay: as above
# Outline: as §1
row,Binder,SPOT peptide array binding signal intensity
1,VGFRLALKFPSRITG,180
2,QHQQRQPKRPKRYSL,129

# Target: ScSho1
# Assay: as above
# Outline: as §1
row,Binder,SPOT peptide array binding signal intensity
1,VGFRLALKFPSRITG,3930
2,QHQQRQPKRPKRYSL,196

# Target: ScSla1-D1-D2
# Assay: as above
# Outline: as §1
row,Binder,SPOT peptide array binding signal intensity
1,VGFRLALKFPSRITG,561
2,QHQQRQPKRPKRYSL,372

# Target: ScSla1-D3
# Assay: as above
# Outline: as §1
row,Binder,SPOT peptide array binding signal intensity
1,VGFRLALKFPSRITG,246
2,QHQQRQPKRPKRYSL,22.2

# Target: SpAbp1-D1
# Assay: as above
# Outline: as §1
row,Binder,SPOT peptide array binding signal intensity
1,VGFRLALKFPSRITG,658
2,QHQQRQPKRPKRYSL,426

# Target: SpBbc1
# Assay: as above
# Outline: as §1
row,Binder,SPOT peptide array binding signal intensity
1,VGFRLALKFPSRITG,97.5
2,QHQQRQPKRPKRYSL,31

# Target: SpBzz1-D1
# Assay: as above
# Outline: as §1
row,Binder,SPOT peptide array binding signal intensity
1,VGFRLALKFPSRITG,1110
2,QHQQRQPKRPKRYSL,250

# Target: SpBzz1-D2
# Assay: as above
# Outline: as §1
row,Binder,SPOT peptide array binding signal intensity
1,VGFRLALKFPSRITG,111
2,QHQQRQPKRPKRYSL,1.5

# Target: SpCyk3
# Assay: as above
# Outline: as §1
row,Binder,SPOT peptide array binding signal intensity
1,VGFRLALKFPSRITG,75
2,QHQQRQPKRPKRYSL,10.5

# Target: SpHof1
# Assay: as above
# Outline: as §1
row,Binder,SPOT peptide array binding signal intensity
1,VGFRLALKFPSRITG,620
2,QHQQRQPKRPKRYSL,81

# Target: SpHof1-2
# Assay: as above
# Outline: as §1
row,Binder,SPOT peptide array binding signal intensity
1,VGFRLALKFPSRITG,179
2,QHQQRQPKRPKRYSL,18.8

# Target: SpHof1-3
# Assay: as above
# Outline: as §1
row,Binder,SPOT peptide array binding signal intensity
1,VGFRLALKFPSRITG,2110
2,QHQQRQPKRPKRYSL,169

# Target: SpHse1
# Assay: as above
# Outline: as §1
row,Binder,SPOT peptide array binding signal intensity
1,VGFRLALKFPSRITG,1790
2,QHQQRQPKRPKRYSL,75.2

# Target: SpLsb1
# Assay: as above
# Outline: as §1
row,Binder,SPOT peptide array binding signal intensity
1,VGFRLALKFPSRITG,40.5
2,QHQQRQPKRPKRYSL,73.8

# Target: SpLsb4
# Assay: as above
# Outline: as §1
row,Binder,SPOT peptide array binding signal intensity
1,VGFRLALKFPSRITG,913
2,QHQQRQPKRPKRYSL,2350

# Target: SpMyo1
# Assay: as above
# Outline: as §1
row,Binder,SPOT peptide array binding signal intensity
1,VGFRLALKFPSRITG,41
2,QHQQRQPKRPKRYSL,7.75

# Target: SpNbp2
# Assay: as above
# Outline: as §1
row,Binder,SPOT peptide array binding signal intensity
1,VGFRLALKFPSRITG,2320
2,QHQQRQPKRPKRYSL,267

# Target: SpPex13
# Assay: as above
# Outline: as §1
row,Binder,SPOT peptide array binding signal intensity
1,VGFRLALKFPSRITG,578
2,QHQQRQPKRPKRYSL,12

# Target: SpRvs167
# Assay: as above
# Outline: as §1
row,Binder,SPOT peptide array binding signal intensity
1,VGFRLALKFPSRITG,161
2,QHQQRQPKRPKRYSL,26.8

# Target: SpSla1-D1-D2
# Assay: as above
# Outline: as §1
row,Binder,SPOT peptide array binding signal intensity
1,VGFRLALKFPSRITG,17
2,QHQQRQPKRPKRYSL,≤ 0

# Target: SpSla1-D3
# Assay: as above
# Outline: as §1
row,Binder,SPOT peptide array binding signal intensity
1,VGFRLALKFPSRITG,260
2,QHQQRQPKRPKRYSL,6

# Target: AgAbp1
# Assay: as above
# Outline: as §1
row,Binder,SPOT peptide array binding signal intensity
1,QHQQRQPKRPKRYSL,147

# Target: AgBbc1
# Assay: as above
# Outline: as §1
row,Binder,SPOT peptide array binding signal intensity
1,QHQQRQPKRPKRYSL,293

# Target: AgBem1-D1
# Assay: as above
# Outline: as §1
row,Binder,SPOT peptide array binding signal intensity
1,QHQQRQPKRPKRYSL,112

# Target: AgBzz1-D1
# Assay: as above
# Outline: as §1
row,Binder,SPOT peptide array binding signal intensity
1,QHQQRQPKRPKRYSL,55.5

# Target: AgBzz1-D2
# Assay: as above
# Outline: as §1
row,Binder,SPOT peptide array binding signal intensity
1,QHQQRQPKRPKRYSL,19

# Target: AgCyk3
# Assay: as above
# Outline: as §1
row,Binder,SPOT peptide array binding signal intensity
1,QHQQRQPKRPKRYSL,11

# Target: AgFus1
# Assay: as above
# Outline: as §1
row,Binder,SPOT peptide array binding signal intensity
1,QHQQRQPKRPKRYSL,98.5

# Target: AgHof1
# Assay: as above
# Outline: as §1
row,Binder,SPOT peptide array binding signal intensity
1,QHQQRQPKRPKRYSL,34.5

# Target: AgHse1
# Assay: as above
# Outline: as §1
row,Binder,SPOT peptide array binding signal intensity
1,QHQQRQPKRPKRYSL,353

# Target: AgLsb1
# Assay: as above
# Outline: as §1
row,Binder,SPOT peptide array binding signal intensity
1,QHQQRQPKRPKRYSL,15

# Target: AgLsb4
# Assay: as above
# Outline: as §1
row,Binder,SPOT peptide array binding signal intensity
1,QHQQRQPKRPKRYSL,151

# Target: AgMyo5
# Assay: as above
# Outline: as §1
row,Binder,SPOT peptide array binding signal intensity
1,QHQQRQPKRPKRYSL,1.5

# Target: AgNbp2
# Assay: as above
# Outline: as §1
row,Binder,SPOT peptide array binding signal intensity
1,QHQQRQPKRPKRYSL,654

# Target: AgRvs167
# Assay: as above
# Outline: as §1
row,Binder,SPOT peptide array binding signal intensity
1,QHQQRQPKRPKRYSL,6

# Target: AgSho1
# Assay: as above
# Outline: as §1
row,Binder,SPOT peptide array binding signal intensity
1,QHQQRQPKRPKRYSL,12

# Target: AgSla1-D1-D2
# Assay: as above
# Outline: as §1
row,Binder,SPOT peptide array binding signal intensity
1,QHQQRQPKRPKRYSL,288

# Target: AgSla1-D3
# Assay: as above
# Outline: as §1
row,Binder,SPOT peptide array binding signal intensity
1,QHQQRQPKRPKRYSL,3.5

# Target: CaAbp1-D1
# Assay: as above
# Outline: as §1
row,Binder,SPOT peptide array binding signal intensity
1,QHQQRQPKRPKRYSL,1050

# Target: CaAbp1-D2
# Assay: as above
# Outline: as §1
row,Binder,SPOT peptide array binding signal intensity
1,QHQQRQPKRPKRYSL,639

# Target: CaBbc1
# Assay: as above
# Outline: as §1
row,Binder,SPOT peptide array binding signal intensity
1,QHQQRQPKRPKRYSL,792

# Target: CaBem1-D1
# Assay: as above
# Outline: as §1
row,Binder,SPOT peptide array binding signal intensity
1,QHQQRQPKRPKRYSL,20

# Target: CaBzz1-D1
# Assay: as above
# Outline: as §1
row,Binder,SPOT peptide array binding signal intensity
1,QHQQRQPKRPKRYSL,59

# Target: CaBzz1-D2
# Assay: as above
# Outline: as §1
row,Binder,SPOT peptide array binding signal intensity
1,QHQQRQPKRPKRYSL,94

# Target: CaCyk3
# Assay: as above
# Outline: as §1
row,Binder,SPOT peptide array binding signal intensity
1,QHQQRQPKRPKRYSL,211

# Target: CaFus1
# Assay: as above
# Outline: as §1
row,Binder,SPOT peptide array binding signal intensity
1,QHQQRQPKRPKRYSL,126

# Target: CaHof1
# Assay: as above
# Outline: as §1
row,Binder,SPOT peptide array binding signal intensity
1,QHQQRQPKRPKRYSL,2

# Target: CaHse1
# Assay: as above
# Outline: as §1
row,Binder,SPOT peptide array binding signal intensity
1,QHQQRQPKRPKRYSL,175

# Target: CaLsb1
# Assay: as above
# Outline: as §1
row,Binder,SPOT peptide array binding signal intensity
1,QHQQRQPKRPKRYSL,2.5

# Target: CaLsb4
# Assay: as above
# Outline: as §1
row,Binder,SPOT peptide array binding signal intensity
1,QHQQRQPKRPKRYSL,1810

# Target: CaMyo5
# Assay: as above
# Outline: as §1
row,Binder,SPOT peptide array binding signal intensity
1,QHQQRQPKRPKRYSL,12
